This is part of a sample that, as a whole, favours compounds with a hit. Of some 79,000 tested, about 15% had one in any assay. The source made the active and inactive calls. Cut-off read from the data, not from the text of the source: active = growth inhibition above about 70%; inactive = the rest.
Assay: NCI Yeast Anticancer Drug Screen. Data for the sgs1 mgt1 strain (AID 161);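 note: 0% = growth of cultures given vehicle only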
Conditions: S. cerevisiae sgs1 mgt1 strain, at 50.0 µM, active compounds read high
Method in brief: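 Inhibition of yeast growth, normalised to vehicle-treated controls, is reported for a strain bearing genetic alterations in DNA damage repair.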
In the case of `COc1cc2c(cc1O)C(=O)CCCC2`, the growth inhibition is reported as -17.8% (inactive).
In the case of `CC(O)C1CCCCC1O` (stereo not drawn), the growth inhibition is reported as -2.85% (inactive).
For `CC(=O)OCC1OC(n2cccnc2=O)C(OC(C)=O)C1OC(C)=O` (stereo not drawn), the growth inhibition was 2.25% (inactive).
With `CCCCOC(=O)c1c2nc3c(C(=O)OCCCC)ccc(C)c3oc-2c(C)c(=O)c1NC(C)=O` the growth inhibition was 6.95% (inactive).
In the case of `O=C(Nc1cccc([N+](=O)[O-])c1)OCC#CCOC(=O)Nc1cccc([N+](=O)[O-])c1`, the growth inhibition is reported as 13.7% (inactive).
With `Nc1cccc2ccc(Cl)nc12` the growth inhibition was 14.2% (inactive).
For `O=P(O)(O)OC1C(OP(=O)(O)O)C(OP(=O)(O)O)C(OP(=O)(O)O)C(OP(=O)(O)O)C1OP(=O)(O)O.[Cu+2]` (stereo not drawn), the growth inhibition was -14.7% (inactive).
With `CC(C)SSC(=O)N1CCCC1C(=O)O` (stereo not drawn) the growth inhibition was -5.45% (inactive).
In the case of `O=[N+]([O-])c1ccc(/C=N\NC(=S)Nc2ccc3cn[nH]c3c2)cc1`, the growth inhibition is reported as 7.6% (inactive).
With `COC(=O)CCCCCNC(=O)NCCCCCC(=O)OC` the growth inhibition was -1.2% (inactive).
With `COc1cc2c(cc1Cc1cc(OC)c(OC)c(OC)c1)OCO2` the growth inhibition was 9.55% (inactive).
In the case of `N#CCCNC(CC(=O)O)C(=O)O` (stereo not drawn), the growth inhibition is reported as 14.4% (inactive).
With `Cc1ccc2nc3c(C)cc(=O)cc-3sc2c1` the growth inhibition was 36.5% (inactive).
With `Oc1ccc(O)c(-c2ccccc2)c1` the growth inhibition was 53.2% (inactive).
In the case of `CCN(CC)CCOC(=O)c1noc2cc([N+](=O)[O-])ccc12`, the growth inhibition is reported as -1.25% (inactive).
For `Nc1cccc(N2N=C(C(=O)O)CC2=O)c1`, the growth inhibition was -40.9% (inactive).
In the case of `Cc1ccccc1NC(=O)CC(=O)N1N=C(N(CCC#N)c2ccccc2Cl)CC1c1ccccc1` (stereo not drawn), the growth inhibition is reported as -39.3% (inactive).
With `NC(=O)N/N=C/c1ccccc1O` the growth inhibition was 15% (inactive).
In the case of `CCCCCC(=O)Oc1ccccc1OC`, the growth inhibition is reported as 1.15% (inactive).
In the case of `C=C(C)COc1ccc(Nc2ccccc2)cc1`, the growth inhibition is reported as 22% (inactive).
For `NCCCCCC(=O)O`, the growth inhibition was -17.6% (inactive).
For `Cc1cc(Br)ccc1NC1=CC(=O)C(=O)c2ccccc21`, the growth inhibition was -3.4% (inactive).
With `Cc1cc2c(=O)cc(-c3ccncc3)oc2c(C(=O)O)c1C` the growth inhibition was -10.3% (inactive).
With `CC1(C)CC(C2=NCCO2)CC(C)(C)N1` the growth inhibition was -39.3% (inactive).
With `C=CCOc1cc2c(cc1C(C)c1ccc(OCC)c(C)c1)OCO2` (stereo not drawn) the growth inhibition was -4.85% (inactive).
With `COc1cccc(Oc2ccc(C)cc2)c1` the growth inhibition was -18.6% (inactive).
For `CCOC(=O)c1nnn(Cc2ccccc2)c1N`, the growth inhibition was 3.75% (inactive).
With `NC(=O)/C(=C(/O)C(=O)O)c1ccnc2ccccc12` the growth inhibition was 7.35% (inactive).
With `C[Si](C)(C)c1ccc(-c2ccccc2)cc1` the growth inhibition was 2.25% (inactive).
In the case of `COC(=O)/C(=C\c1ccc(N(CCC#N)CCC#N)cc1)NC(=O)c1cc([N+](=O)[O-])ccc1Cl`, the growth inhibition is reported as -16.1% (inactive).
With `CC1C[C@]2(C)C(=NCCN)Nc3ccccc3[C@@H]2N(C)c2ccccc21` (stereo partly drawn) the growth inhibition was -10.8% (inactive).
With `COC(=O)c1cc(=O)[nH]c(=O)[nH]1` the growth inhibition was -15.8% (inactive).
With `CC(=O)c1cccc(NC(=O)Oc2ccc(C(=O)OCc3ccccc3)cc2)c1` the growth inhibition was 80.7% (active).
For `NC(=O)C(Cc1ccccc1)NC(=O)C1CCCN1` (stereo not drawn), the growth inhibition was 2.5% (inactive).
With `COc1ccccc1NC(N)=S` the growth inhibition was 5.65% (inactive).
For `CN(C(=O)/C=C/c1ccccc1)c1ccccc1`, the growth inhibition was 49.5% (inactive).
In the case of `Cc1ccc(N2CCN(c3ccc(C)cc3)C2=C2N(c3ccc(C)cc3)CCN2c2ccc(C)cc2)cc1`, the growth inhibition is reported as 56.5% (inactive).
For `c1ccc2c(CCNC3=NCCO3)cccc2c1`, the growth inhibition was -10.8% (inactive).
With `COC1(OC)CC2C(=O)N(Cc3ccccc3)C1C=C2S(=O)(=O)c1ccccc1` (stereo not drawn) the growth inhibition was -18.2% (inactive).

Assay: NCI Yeast Anticancer Drug Screen. Data for the cln2 rad14 strain (AID 165);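 note: 0% = growth equal to vehicle treated cultures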
Conditions: S. cerevisiae cln2 rad14 strain, at 50.0 µM, active compounds read high
Method in brief: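 Test compounds were added to cln2 rad14 yeast cultures; inhibition of growth was then determined by comparison with vehicle treatment.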
For `COc1cc2c(cc1O)C(=O)CCCC2`, the growth inhibition was -2.25% (inactive).
In the case of `CC(O)C1CCCCC1O` (stereo not drawn), the growth inhibition is reported as -8.65% (inactive).
With `CC(=O)OCC1OC(n2cccnc2=O)C(OC(C)=O)C1OC(C)=O` (stereo not drawn) the growth inhibition was 7.8% (inactive).
In the case of `CCCCOC(=O)c1c2nc3c(C(=O)OCCCC)ccc(C)c3oc-2c(C)c(=O)c1NC(C)=O`, the growth inhibition is reported as 4.9% (inactive).
For `O=C(Nc1cccc([N+](=O)[O-])c1)OCC#CCOC(=O)Nc1cccc([N+](=O)[O-])c1`, the growth inhibition was 11.8% (inactive).
For `Nc1cccc2ccc(Cl)nc12`, the growth inhibition was 9.7% (inactive).
For `O=P(O)(O)OC1C(OP(=O)(O)O)C(OP(=O)(O)O)C(OP(=O)(O)O)C(OP(=O)(O)O)C1OP(=O)(O)O.[Cu+2]` (stereo not drawn), the growth inhibition was -10.9% (inactive).
With `CC(C)SSC(=O)N1CCCC1C(=O)O` (stereo not drawn) the growth inhibition was -30.9% (inactive).
For `O=[N+]([O-])c1ccc(/C=N\NC(=S)Nc2ccc3cn[nH]c3c2)cc1`, the growth inhibition was -1.7% (inactive).
For `COC(=O)CCCCCNC(=O)NCCCCCC(=O)OC`, the growth inhibition was 6.25% (inactive).
For `COc1cc2c(cc1Cc1cc(OC)c(OC)c(OC)c1)OCO2`, the growth inhibition was -3.15% (inactive).
With `N#CCCNC(CC(=O)O)C(=O)O` (stereo not drawn) the growth inhibition was -13.2% (inactive).
With `Cc1ccc2nc3c(C)cc(=O)cc-3sc2c1` the growth inhibition was 44.9% (inactive).
With `Oc1ccc(O)c(-c2ccccc2)c1` the growth inhibition was 51% (inactive).
For `CCN(CC)CCOC(=O)c1noc2cc([N+](=O)[O-])ccc12`, the growth inhibition was -23.7% (inactive).
With `Nc1cccc(N2N=C(C(=O)O)CC2=O)c1` the growth inhibition was -12.7% (inactive).
In the case of `Cc1ccccc1NC(=O)CC(=O)N1N=C(N(CCC#N)c2ccccc2Cl)CC1c1ccccc1` (stereo not drawn), the growth inhibition is reported as 16.4% (inactive).
For `NC(=O)N/N=C/c1ccccc1O`, the growth inhibition was 5.95% (inactive).
For `CCCCCC(=O)Oc1ccccc1OC`, the growth inhibition was -29.4% (inactive).
With `C=C(C)COc1ccc(Nc2ccccc2)cc1` the growth inhibition was 6.65% (inactive).
For `NCCCCCC(=O)O`, the growth inhibition was 8.2% (inactive).
In the case of `Cc1cc(Br)ccc1NC1=CC(=O)C(=O)c2ccccc21`, the growth inhibition is reported as 11.3% (inactive).
For `Cc1cc2c(=O)cc(-c3ccncc3)oc2c(C(=O)O)c1C`, the growth inhibition was 20.5% (inactive).
With `CC1(C)CC(C2=NCCO2)CC(C)(C)N1` the growth inhibition was -6.45% (inactive).
With `C=CCOc1cc2c(cc1C(C)c1ccc(OCC)c(C)c1)OCO2` (stereo not drawn) the growth inhibition was -70.5% (inactive).
In the case of `COc1cccc(Oc2ccc(C)cc2)c1`, the growth inhibition is reported as -19.1% (inactive).
With `CCOC(=O)c1nnn(Cc2ccccc2)c1N` the growth inhibition was 26.1% (inactive).
With `NC(=O)/C(=C(/O)C(=O)O)c1ccnc2ccccc12` the growth inhibition was -41% (inactive).
With `C[Si](C)(C)c1ccc(-c2ccccc2)cc1` the growth inhibition was -61.7% (inactive).
With `COC(=O)/C(=C\c1ccc(N(CCC#N)CCC#N)cc1)NC(=O)c1cc([N+](=O)[O-])ccc1Cl` the growth inhibition was 5.65% (inactive).
With `CC1C[C@]2(C)C(=NCCN)Nc3ccccc3[C@@H]2N(C)c2ccccc21` (stereo partly drawn) the growth inhibition was -28.6% (inactive).
In the case of `COC(=O)c1cc(=O)[nH]c(=O)[nH]1`, the growth inhibition is reported as 9.45% (inactive).
In the case of `CC(=O)c1cccc(NC(=O)Oc2ccc(C(=O)OCc3ccccc3)cc2)c1`, the growth inhibition is reported as 42.8% (inactive).
For `NC(=O)C(Cc1ccccc1)NC(=O)C1CCCN1` (stereo not drawn), the growth inhibition was -33.9% (inactive).
With `COc1ccccc1NC(N)=S` the growth inhibition was 3.25% (inactive).
For `CN(C(=O)/C=C/c1ccccc1)c1ccccc1`, the growth inhibition was 27.1% (inactive).
With `Cc1ccc(N2CCN(c3ccc(C)cc3)C2=C2N(c3ccc(C)cc3)CCN2c2ccc(C)cc2)cc1` the growth inhibition was 34.1% (inactive).
With `c1ccc2c(CCNC3=NCCO3)cccc2c1` the growth inhibition was -7.5% (inactive).
For `COC1(OC)CC2C(=O)N(Cc3ccccc3)C1C=C2S(=O)(=O)c1ccccc1` (stereo not drawn), the growth inhibition was -47.5% (inactive).

Reference: PubChem BioAssay (NCI)
